{
  "source": "PubChem BioAssay (Tox21)",
  "note": "Values joined by “and” are separate entries in the source; they are usually repeats but may differ in a detail not shown here. Identical values can stand only once. Results filed as inconclusive are left out. Where a call stands in place of a potency, no number is given. Active and inactive are the calls of the source. Calls follow the shape of the dose curve; as a rule, active = well fitted curve in the direction sought with a large enough effect in the repeat runs; inconclusive = weak or mixed curves; inactive = no such curve, though single readings can be large; an effect the other way counts as inactive or inconclusive.",
  "data": [
    {"test_system": "not listed separately", "experiment": "qHTS assay to identify small molecule antagonists of the estrogen related receptor (ERR) signaling pathway - cell viability counter screen (AID 1224818)", "details": "ERR reporter cell line viability counter screen; series mostly up to 46.1 µM", "outline": "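Cytotoxicity check run alongside the ERR antagonist screen: cells exposed to test compounds 17.5 h at 37 C, viability taken as CellTiter-Fluor fluorescence intensity.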", "values": [
      {"smiles": "CN(C)c1ccc(N=NS(=O)(=O)O)cc1", "Potency": "inactive"},
      {"smiles": "Clc1ccc(C(c2ccccc2Cl)C(Cl)Cl)cc1", "note": "(centres undefined)", "Potency": "inactive"},
      {"smiles": "CN1CCN(C2Cc3ccccc3Sc3ccc(Cl)cc32)CC1", "note": "(centres undefined)", "Potency": "inactive"}
    ]},
    {"test_system": "not listed separately", "experiment": "qHTS assay to identify small molecule agonists of the estrogen related receptor (ERR) signaling pathway (AID 1224820)", "details": "ERR reporter cell line, luciferase agonist mode; series mostly up to 46.1 µM", "outline": "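Luminescence readout (One-Glo, 30 min RT) from NTP-supplied ERR cell line exposed to compounds for 18 h at 37 C. Cells seeded 2,000 per well and pre-incubated 6 h before pin-tool compound transfer.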", "values": [
      {"smiles": "O=C1NCN(c2ccccc2)C12CCN(CCCC(c1ccc(F)cc1)c1ccc(F)cc1)CC2", "outcome": "inactive"},
      {"smiles": "CSc1ccc2c(c1)N(CCC1CCCCN1C)c1ccccc1S2", "note": "(centres undefined)", "outcome": "inactive"},
      {"smiles": "CN1CCN(C2Cc3ccccc3Sc3ccc(Cl)cc32)CC1", "note": "(centres undefined)", "outcome": "inactive"}
    ]},
    {"test_system": "not listed separately", "experiment": "qHTS assay to identify small molecule antagonists of the estrogen related receptor signaling pathway with the pleiotropic PPARgamma coactivator (PGC) cell viability counter screen (AID 1224822; also: potency is read from the fitted curve at half-maximal effect;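 also: viability read after 17.5 h compound exposure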)", "details": "ERR/PGC reporter cell line viability counter screen; series mostly up to 46.1 µM", "outline": "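Viable cell signal (CellTiter-Fluor, 30 min, 37 C/5% CO2) was measured in PGC/ERR cells after a 17.5 h compound incubation.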", "values": [
      {"smiles": "O=C1NCN(c2ccccc2)C12CCN(CCCC(c1ccc(F)cc1)c1ccc(F)cc1)CC2", "Potency": "22.8 µM (active)"},
      {"smiles": "CC(C)c1cccc(C(C)C)c1N1C(=O)c2ccc(O)cc2C1=O", "Potency": "inactive"},
      {"smiles": "CN(C)c1ccc(N=NS(=O)(=O)O)cc1", "Potency": "inactive"}
    ]},
    {"test_system": "not listed separately", "experiment": "qHTS assay to identify small molecule antagonists of the estrogen related receptor (ERR) signaling pathway from Tox21 library - cell viability counter screen (AID 1224834); also: nearly all actives have a fitted effect of over 30% in size; also: potency is read from the fitted curve at half-maximal effect", "details": "ERR reporter cells viability, CellTiter-Fluor, 17.5 h; series mostly up to 92.4 µM", "outline": "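In this quantitative HTS format, ERR cells receive compounds in DMSO and are incubated for 17.5 h at 37 C. Live-cell protease activity is then detected with CellTiter-Fluor.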", "values": [
      {"smiles": "COc1ccc(C#N)cc1", "Potency": "inactive"},
      {"smiles": "C/C=C/CO", "Potency": "inactive"},
      {"smiles": "CCCCCCCCCC(=O)N(C)C", "Potency": "inactive"},
      {"smiles": "Cn1cccc1", "Potency": "inactive"},
      {"smiles": "CCC1CCCCC1", "Potency": "inactive"},
      {"smiles": "CCc1c(Br)c(Br)c(Br)c(Br)c1Br", "Potency": "inactive"},
      {"smiles": "O=C1NCN(c2ccccc2)C12CCN(CCCC(c1ccc(F)cc1)c1ccc(F)cc1)CC2", "Potency": "26.6 µM (active)"},
      {"smiles": "N#CSCSc1nc2ccccc2s1", "Potency": "61.1 µM (active)"},
      {"smiles": "O=Nc1ccc(NO)cc1", "Potency": "inactive"},
      {"smiles": "Cc1ccc(O)cn1", "Potency": "inactive"},
      {"smiles": "CCOC(=O)COc1ccc(C)cc1", "Potency": "inactive"},
      {"smiles": "Clc1cccnc1", "Potency": "inactive"},
      {"smiles": "CSc1ccc2c(c1)N(CCC1CCCCN1C)c1ccccc1S2", "note": "(centres undefined)", "Potency": "43.1 µM (active) and 33.5 µM (active)"},
      {"smiles": "CCCCCCCCCCCCCc1ccccc1", "Potency": "inactive"},
      {"smiles": "CC=O", "Potency": "28.6 µM (active)"},
      {"smiles": "O=S(=O)(O)c1cc(S(=O)(=O)O)c2ccc3c(S(=O)(=O)O)cc(S(=O)(=O)O)c4ccc1c2c43", "viability change, negative = cytotoxic": "4.03% [at 19 µM] (inactive)"},
      {"smiles": "CCCC(O)C(O)CO", "note": "(centres undefined)", "Potency": "inactive"},
      {"smiles": "CC1=CP(=O)(c2ccccc2)CC1", "note": "(centres undefined)", "Potency": "inactive"},
      {"smiles": "Clc1ccc(C(c2ccccc2Cl)C(Cl)Cl)cc1", "note": "(centres undefined)", "Potency": "inactive"},
      {"smiles": "c1ccc2c(c1)CCC2", "Potency": "inactive"},
      {"smiles": "O=C1c2c(O)ccc([N+](=O)[O-])c2C(=O)c2c([N+](=O)[O-])ccc(O)c21", "Potency": "27.1 µM (active)"},
      {"smiles": "O=C1C=CC(=O)N1c1ccccc1", "Potency": "43.3 µM (active)"},
      {"smiles": "CC(=O)OC1CCCCC1", "Potency": "inactive"},
      {"smiles": "C[C@]12CC[C@H]3C(=CCc4cc(O)ccc43)[C@@H]1CCC2=O", "Potency": "54.5 µM (active)"},
      {"smiles": "C=CC/C=C/C/C=C/C/C=C/C", "Potency": "inactive"},
      {"smiles": "CC1(C)C(=O)N(CO)C(=O)N1CO", "Potency": "inactive"},
      {"smiles": "CCc1cccc(CC)c1NC(=O)C(=O)O", "Potency": "inactive"},
      {"smiles": "O=C1OC(=O)c2ccc3c4c(ccc1c24)C(=O)OC3=O", "Potency": "inactive"},
      {"smiles": "CCOCN(C(=O)CS(=O)(=O)O)c1c(C)cccc1CC", "Potency": "inactive"},
      {"smiles": "CC(=O)O[C@@H]1C[C@@H]2CC[C@@]1(C)C2(C)C", "Potency": "inactive"},
      {"smiles": "CCOCOCC", "Potency": "inactive"},
      {"smiles": "C=CC(=O)OCCN(CC)CC", "Potency": "inactive"}
    ]},
    {"molecular_target": "Luciferin 4-monooxygenase (Photinus pyralis) (UniProt P08659)", "sequence (P08659 whole entry, looked up)": "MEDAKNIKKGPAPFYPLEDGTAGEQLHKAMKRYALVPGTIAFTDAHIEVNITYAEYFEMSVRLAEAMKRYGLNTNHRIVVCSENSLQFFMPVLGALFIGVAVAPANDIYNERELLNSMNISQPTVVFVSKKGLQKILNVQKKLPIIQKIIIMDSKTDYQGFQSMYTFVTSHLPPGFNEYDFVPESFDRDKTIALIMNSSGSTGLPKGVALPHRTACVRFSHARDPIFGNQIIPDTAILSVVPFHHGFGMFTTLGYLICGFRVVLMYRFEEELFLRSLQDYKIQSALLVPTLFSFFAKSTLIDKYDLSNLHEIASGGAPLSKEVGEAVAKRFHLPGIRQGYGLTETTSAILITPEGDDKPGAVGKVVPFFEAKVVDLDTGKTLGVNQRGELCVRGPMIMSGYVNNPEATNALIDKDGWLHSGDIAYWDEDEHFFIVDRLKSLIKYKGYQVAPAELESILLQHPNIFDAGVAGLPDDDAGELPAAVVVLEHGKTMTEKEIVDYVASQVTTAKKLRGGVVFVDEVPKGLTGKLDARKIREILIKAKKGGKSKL", "experiment": "qHTS assay to identify small molecule inhibitors of firefly luciferase (AID 1224835); also: nearly all actives have a fitted effect of over 25% in size; also: potency is read from the fitted curve at half-maximal effect", "details": "purified P. pyralis luciferase, luminescence inhibition; series mostly up to 115 µM", "outline": "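Biochemical qHTS: compounds run as interplate titrations against purified firefly enzyme, with D-luciferin and ATP each at its KM concentration. Light output recorded by CCD imaging.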", "values": [
      {"smiles": "COc1ccc(C#N)cc1", "Potency": "inactive"},
      {"smiles": "C/C=C/CO", "Potency": "inactive"},
      {"smiles": "Cn1cccc1", "Potency": "inactive"},
      {"smiles": "CCC1CCCCC1", "Potency": "inactive"},
      {"smiles": "CCc1c(Br)c(Br)c(Br)c(Br)c1Br", "Potency": "inactive"},
      {"smiles": "O=C1NCN(c2ccccc2)C12CCN(CCCC(c1ccc(F)cc1)c1ccc(F)cc1)CC2", "Potency": "inactive"},
      {"smiles": "N#CSCSc1nc2ccccc2s1", "Potency": "35.6 µM (active)"},
      {"smiles": "Cc1ccc(O)cn1", "Potency": "inactive"},
      {"smiles": "CCOC(=O)COc1ccc(C)cc1", "Potency": "63.3 µM (active)"},
      {"smiles": "CC(C)c1cccc(C(C)C)c1N1C(=O)c2ccc(O)cc2C1=O", "Potency": "inactive"},
      {"smiles": "Clc1cccnc1", "Potency": "inactive"},
      {"smiles": "CN(C)c1ccc(N=NS(=O)(=O)O)cc1", "Potency": "17.8 µM (active)"},
      {"smiles": "CSc1ccc2c(c1)N(CCC1CCCCN1C)c1ccccc1S2", "note": "(centres undefined)", "Potency": "inactive"},
      {"smiles": "CCCCCCCCCCCCCc1ccccc1", "Potency": "inactive"},
      {"smiles": "CC=O", "Potency": "inactive"},
      {"smiles": "O=S(=O)(O)c1cc(S(=O)(=O)O)c2ccc3c(S(=O)(=O)O)cc(S(=O)(=O)O)c4ccc1c2c43", "activity change, negative = inhibition": "-0.173% [at 23.6 µM] (inactive)"},
      {"smiles": "CCCC(O)C(O)CO", "note": "(centres undefined)", "Potency": "inactive"},
      {"smiles": "CC1=CP(=O)(c2ccccc2)CC1", "note": "(centres undefined)", "Potency": "inactive"},
      {"smiles": "Clc1ccc(C(c2ccccc2Cl)C(Cl)Cl)cc1", "note": "(centres undefined)", "Potency": "inactive"},
      {"smiles": "c1ccc2c(c1)CCC2", "Potency": "inactive"},
      {"smiles": "O=C1c2c(O)ccc([N+](=O)[O-])c2C(=O)c2c([N+](=O)[O-])ccc(O)c21", "Potency": "62.7 µM (active)"},
      {"smiles": "O=C1C=CC(=O)N1c1ccccc1", "Potency": "22.4 µM (active)"},
      {"smiles": "CN1CCN(C2Cc3ccccc3Sc3ccc(Cl)cc32)CC1", "note": "(centres undefined)", "Potency": "inactive"},
      {"smiles": "CC(=O)OC1CCCCC1", "Potency": "inactive"},
      {"smiles": "C[C@]12CC[C@H]3C(=CCc4cc(O)ccc43)[C@@H]1CCC2=O", "Potency": "35.6 µM (active)"},
      {"smiles": "C=CC/C=C/C/C=C/C/C=C/C", "Potency": "inactive"},
      {"smiles": "CC1(C)C(=O)N(CO)C(=O)N1CO", "Potency": "inactive"},
      {"smiles": "CCc1cccc(CC)c1NC(=O)C(=O)O", "Potency": "inactive"},
      {"smiles": "O=C1OC(=O)c2ccc3c4c(ccc1c24)C(=O)OC3=O", "Potency": "inactive"},
      {"smiles": "CCOCN(C(=O)CS(=O)(=O)O)c1c(C)cccc1CC", "Potency": "inactive"},
      {"smiles": "CC(=O)O[C@@H]1C[C@@H]2CC[C@@]1(C)C2(C)C", "Potency": "inactive"},
      {"smiles": "CCOCOCC", "Potency": "inactive"},
      {"smiles": "C=CC(=O)OCCN(CC)CC", "Potency": "inactive"}
    ]}
  ]
}
